The list is not random: actives were taken first. Their share in the collection is about 12%.
USP30 inh: inhibitors of human USP30 deubiquitinase; purified USP30, Ub-rhodamine cleavage fluorescence; Q70CQ3; hit rate 5.3% among 47,000; inhibition, % at 25 µM
Target sequence (Q70CQ3 whole entry, looked up): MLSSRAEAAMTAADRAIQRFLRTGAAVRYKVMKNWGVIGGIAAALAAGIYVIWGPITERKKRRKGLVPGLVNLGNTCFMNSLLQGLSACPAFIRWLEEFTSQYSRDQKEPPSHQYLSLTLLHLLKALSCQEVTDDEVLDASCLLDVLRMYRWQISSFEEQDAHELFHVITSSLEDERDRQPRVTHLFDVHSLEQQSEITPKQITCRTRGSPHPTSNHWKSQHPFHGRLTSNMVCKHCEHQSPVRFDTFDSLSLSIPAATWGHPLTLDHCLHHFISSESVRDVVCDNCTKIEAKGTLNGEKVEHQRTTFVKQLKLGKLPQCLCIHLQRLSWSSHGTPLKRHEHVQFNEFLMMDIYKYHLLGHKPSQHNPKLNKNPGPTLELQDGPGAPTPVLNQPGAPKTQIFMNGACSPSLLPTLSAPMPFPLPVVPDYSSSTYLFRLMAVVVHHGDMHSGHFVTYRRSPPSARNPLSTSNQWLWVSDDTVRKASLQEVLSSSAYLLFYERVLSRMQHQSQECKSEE
USP28 block: inhibitors of human USP28 deubiquitinase; Q96RU2; purified USP28, Ub-rhodamine cleavage fluorescence, 30 min; inhibition, % at 25 µM; hit rate 3% among 47,000; AID 1645857
USP17 inh: human USP17-like deubiquitinase inhibition; A8MUK1; purified USP17, Ub-rhodamine cleavage fluorescence, 3 h; inhibition, % at 50 µM; hit rate 6.5% among 47,000; AID 1645855
OTUD3 block: blocks human OTUD3 ubiquitin-rhodamine cleavage. Q5T2D3. purified OTUD3, Ub-rhodamine fluorescence, 2 h. inhibition, % at 25 µM. hit rate 0.7% among 47,000. AID 1645858
Hits are given with their value. Cut-off read from the data, not from the text of the source: active = inhibition above about 30%; inactive = the rest.

COc1ccccc1C(=O)Nc1nc2ccccc2n1CCOc1ccccc1 was read as USP17 inh inactive and OTUD3 block inactive.
Screening Cc1cc(C)cc(-n2ccnc(SCC(=O)Nc3cccc(Cl)c3)c2=O)c1 returned USP30 inh 54, USP28 block inactive, USP17 inh 34 and OTUD3 block inactive.
CC(C)n1cnc2c(-c3ccccc3)cn(CC(=O)NCc3ccccc3)c2c1=O was read as USP30 inh inactive, USP28 block inactive, USP17 inh 35.7 and OTUD3 block inactive.
CCc1cc(OCC(=O)NC(c2ccccc2)c2ccccc2)ccc1Cl was read as USP30 inh inactive, USP28 block inactive, USP17 inh inactive and OTUD3 block inactive.
COc1cc2c(cc1NC(=O)c1ccc(-n3cnnn3)cc1)oc1ccccc12 was read as USP30 inh inactive, USP28 block inactive, USP17 inh 53 and OTUD3 block inactive.
For CC(=O)Nc1ccc(O)c(-c2nc3cc(C)ccc3o2)c1 the results were USP30 inh inactive, USP28 block inactive, USP17 inh 51 and OTUD3 block inactive.
`O=C(NCc1cccnc1)C1CCN(c2cc(N3CCOCC3)ncn2)CC1` gave USP30 inh 43, USP28 block inactive, USP17 inh inactive and OTUD3 block inactive.
For Cn1cc(-c2cnc(N3CCCC3)nc2)cc1C(=O)NCc1ccccc1 the results were USP30 inh inactive, USP28 block inactive, USP17 inh inactive and OTUD3 block inactive.
CCC(C)(C)C1CCC2(CC1)N=C(N)Nc1nc3ccccc3n12 (stereo unspecified) was read as USP30 inh 69.3, USP28 block inactive, USP17 inh inactive and OTUD3 block inactive.
For Cc1sc2ncn(CC(=O)Nc3ccccc3)c(=O)c2c1C the results were USP30 inh inactive, USP28 block inactive, USP17 inh 39.4 and OTUD3 block inactive.
`COc1ccccc1C1C2=C(NCCN=C2c2ccccc2)C(=O)N1c1ccccc1` (stereo unspecified) gave USP30 inh inactive, USP28 block inactive, USP17 inh inactive and OTUD3 block inactive.
`Cc1cc(-c2cnc(N3CCCC3)nc2C2CCN(CC3CCOC3)CC2)on1` (stereo unspecified) gave USP30 inh inactive, USP28 block inactive, USP17 inh inactive and OTUD3 block inactive.
CCC1CCCCN1Cc1nc2c(c(=O)n(C)c(=O)n2C)n1Cc1ccccc1F (stereo unspecified) was read as USP30 inh inactive, USP28 block inactive, USP17 inh inactive and OTUD3 block inactive.
`CCOc1ccc(NC(=O)Cn2c(=O)n(CCC(=O)NCc3ccccc3OC)c(=O)c3ccccc32)cc1` gave USP30 inh 50, USP28 block inactive, USP17 inh 52 and OTUD3 block inactive.
For O=C(Cn1cc(C(=O)c2ccc(F)cc2)c(=O)c2ccccc21)Nc1ccc2c(c1)OCO2 the results were USP30 inh 42.4, USP28 block inactive, USP17 inh inactive and OTUD3 block inactive.
For Cc1ccc(Cn2nccc2NC(=O)c2cccnc2SC(F)F)o1 the results were USP30 inh inactive, USP28 block inactive, USP17 inh inactive and OTUD3 block inactive.
Cc1ccc(S(=O)(=O)N2CCC3(CC2)NC(=O)c2ccccc2N3)c(C)c1 was read as USP30 inh inactive, USP28 block inactive, USP17 inh 61.5 and OTUD3 block inactive.
For CC(=O)N1CCOc2cc(S(=O)(=O)N3CCCC3c3cc(C)on3)ccc21 (stereo unspecified) the results were USP30 inh inactive, USP28 block inactive, USP17 inh inactive and OTUD3 block inactive.
Screening CCc1nnc(-c2nnc(NCCOc3ccccc3OC)c3ccccc23)o1 returned USP30 inh 34, USP28 block inactive, USP17 inh inactive and OTUD3 block inactive.
Screening O=C(Nc1cc(F)c2nc(N3CCOCC3)ccc2c1)C1CC1 returned USP30 inh inactive, USP28 block inactive, USP17 inh 76 and OTUD3 block inactive.
Screening CC(=O)N1CCN(c2nccn2-c2ccc(C)cc2)CC1 returned USP30 inh inactive, USP28 block inactive, USP17 inh inactive and OTUD3 block inactive.
Nc1nc(/C=C/c2ccc(Cl)cc2)nc(-c2ccccc2O)n1 was read as USP30 inh inactive, USP28 block inactive, USP17 inh 36.5 and OTUD3 block inactive.
For COc1ccc(OC)c(S(=O)(=O)Nc2ccc3c(c2)CCN3C(=O)C2CC2)c1 the results were USP30 inh inactive, USP28 block inactive, USP17 inh inactive and OTUD3 block inactive.
For COc1ccc(NS(=O)(=O)c2cccc(NC(=O)CCOc3ccccc3OC)c2)cc1 the results were USP17 inh inactive and OTUD3 block inactive.
`Cc1ccccc1NC(=O)CCN1C(=O)c2cccnc2Sc2ccccc21` gave USP30 inh 37.6, USP28 block inactive, USP17 inh inactive and OTUD3 block inactive.
`Cc1ccc(NC(=O)Cn2nc3ccc(C(=O)NCc4ccccc4)cn3c2=O)cc1F` gave USP30 inh inactive, USP28 block inactive, USP17 inh 71.8 and OTUD3 block inactive.
Screening Cn1c(=O)c2c3c(cnc2n(C)c1=O)C(=O)CC(c1ccc(Cl)cc1)C3 (stereo unspecified) returned USP30 inh inactive, USP28 block inactive, USP17 inh inactive and OTUD3 block inactive.
For COc1cnc(CSc2nccc(C)n2)cc1OCC(=O)Nc1ccccc1F the results were USP30 inh inactive, USP28 block inactive, USP17 inh inactive and OTUD3 block inactive.
NCC(=O)N1Cc2ccccc2CN2C(=O)N(Cc3ccccc3)C(=O)C2C1 (stereo unspecified) was read as USP30 inh inactive, USP28 block inactive, USP17 inh inactive and OTUD3 block inactive.
NC(=O)c1nc(C2CCCCC2)nc2c1[nH]c(=O)n2-c1ccc2c(c1)OCO2 was read as USP30 inh inactive, USP28 block inactive, USP17 inh inactive and OTUD3 block inactive.
For Cc1cc(C)c2cc3c(nc2c1)OC(=O)N(Cc1ccco1)C3 the results were USP30 inh inactive, USP28 block 40, USP17 inh 56 and OTUD3 block inactive.
For O=C(Cn1nnc2ccccc21)Nc1nc2ccccc2s1 the results were USP17 inh inactive and OTUD3 block inactive.
